Assay results from PubChem BioAssay (NCATS).
Active and inactive are the calls of the source.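 Rule for the calls: active = compounds whose dose series gives a full or clear partial fitted curve of increased nuclear translocation; inconclusive = weak partial curve or effect only at the top dose; inactive = no dose-dependent translocation response.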

Target: Glucocorticoid receptor (Homo sapiens) (UniProt P04150)
Assay: GR-GFP Redistribution (AID 450)
Conditions: U2OS GR-GFP nuclear translocation, laser cytometry, 2 h
Potency is the fitted concentration of half-maximal effect.

Chain of Glucocorticoid receptor (Homo sapiens) (P04150 whole entry, looked up): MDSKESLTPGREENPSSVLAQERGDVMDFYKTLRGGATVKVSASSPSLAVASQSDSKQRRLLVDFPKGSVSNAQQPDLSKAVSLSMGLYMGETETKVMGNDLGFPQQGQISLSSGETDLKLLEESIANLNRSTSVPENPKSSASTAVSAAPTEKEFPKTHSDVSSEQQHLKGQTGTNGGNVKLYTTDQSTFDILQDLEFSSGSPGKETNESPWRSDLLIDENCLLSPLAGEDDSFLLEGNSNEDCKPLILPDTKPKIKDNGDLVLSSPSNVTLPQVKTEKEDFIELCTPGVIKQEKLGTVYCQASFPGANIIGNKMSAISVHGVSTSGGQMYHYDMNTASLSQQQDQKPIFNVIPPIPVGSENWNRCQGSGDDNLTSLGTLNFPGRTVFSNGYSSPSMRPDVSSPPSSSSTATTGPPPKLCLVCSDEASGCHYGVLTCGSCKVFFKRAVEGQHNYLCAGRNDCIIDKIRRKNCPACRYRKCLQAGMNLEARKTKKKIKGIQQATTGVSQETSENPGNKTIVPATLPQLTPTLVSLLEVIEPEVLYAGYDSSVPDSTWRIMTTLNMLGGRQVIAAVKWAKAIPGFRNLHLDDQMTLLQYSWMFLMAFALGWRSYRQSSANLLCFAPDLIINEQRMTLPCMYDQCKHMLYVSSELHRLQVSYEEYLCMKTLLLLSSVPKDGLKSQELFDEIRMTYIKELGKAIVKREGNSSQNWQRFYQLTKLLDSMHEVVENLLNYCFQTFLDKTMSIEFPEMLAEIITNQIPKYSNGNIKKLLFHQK

**Q.** With `CC(=O)[C@H](CC(C)C)NC(=O)[C@@H](CC(C)C)NC(=O)[C@H](CC(C)C)NC(=O)OCc1ccccc1` as the compound, how does the Potency read?
**A.** > 46 µM (inactive)

**Q.** `NS(=O)(=O)c1cccc2c1c([N+](=O)[O-])cc1[nH]c(=O)c(=O)[nH]c12` was tested. Which Potency did it give?
**A.** > 46 µM (inactive)

**Q.** Which Potency does the source give for `CC(=O)OCCNC(=O)c1cccnc1` here?
**A.** > 46 µM (inactive)

**Q.** `c1ccc2cc(C3=NCCN3)ncc2c1` was tested. Which Potency did it give?
**A.** > 46 µM (inactive)

**Q.** For `CS(=O)(=O)Nc1ccc([N+](=O)[O-])cc1OC1CCCCC1`, which Potency is on record?
**A.** > 46 µM (inactive)

**Q.** With `COc1cccc(C=NC=Nc2cccc(OC)c2)c1` as the compound, how does the Potency read?
**A.** > 46 µM (inactive)

**Q.** With `CC#CCOC(=O)C1=CCCN(C)C1` as the compound, how does the Potency read?
**A.** > 46 µM (inactive)

**Q.** `NCCCCNS(=O)(=O)c1ccc2c(Cl)cccc2c1` was tested. Which Potency did it give?
**A.** > 46 µM (inactive)

**Q.** `C[C@](O)(C(=O)Nc1ccc(S(=O)(=O)c2ccccc2)cc1)C(F)(F)F` was tested. Which Potency did it give?
**A.** > 46 µM (inactive)

**Q.** How did the Potency turn out when `O=C(O)CC/C=C\C[C@@H]1CO[C@H](c2ccccc2Cl)O[C@@H]1c1ccccc1O` was run?
**A.** > 46 µM (inactive)

**Q.** How did the Potency turn out when `Cc1ccc(-c2nn(CC(C)(C)C)c3ncnc(N)c23)cc1` was run?
**A.** > 46 µM (inactive)

**Q.** How did the Potency turn out when `Cc1noc(NS(=O)(=O)c2cccc3c(N(C)C)cccc23)c1C` was run?
**A.** > 46 µM (inactive)

**Q.** How did the Potency turn out when `CCCCC[C@H](O)/C=C/[C@H]1C=CC(=O)[C@@H]1C/C=C\CCCC(=O)O` was run?
**A.** > 20.6 µM (inactive)

**Q.** `O=c1nc2ccccc2c2n1C[C@H](CN1CCN(c3ccccc3)CC1)N2` was tested. Which Potency did it give?
**A.** > 46 µM (inactive)
